AGP1-GFP MLPCN = yeast TOR pathway AGP1-GFP modulation. S. cerevisiae AGP1-GFP multiplex flow cytometry, 3 h; GFP as percent of DMSO wells. GFP response vs DMSO, % at 10 µM. 0.02% of 320,000 active. AID 2066;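 active = GFP response relative to DMSO above a set limit, near screen average plus 3 SD, cut at about 150% in these data; inconclusive = fewer than 70 cells counted for the yeast strain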;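 also: median GFP channel fluorescence of the gated AGP1 strain per well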
LAP4-GFP MLPCN = modulators of TOR pathway LAP4-GFP in S. cerevisiae; S. cerevisiae LAP4-GFP multiplex, flow cytometry GFP, 3 h; median GFP as percent of DMSO wells; GFP response vs DMSO, % at 10 µM; 0.34% of 320,000 active;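 active = GFP response vs DMSO above a set limit, about the screen mean plus 3 SD, cut at about 150% in these data; inconclusive = under 70 cell events counted for the yeast strain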
MEP2 TOR yeast = modulators of TOR pathway MEP2-GFP in S. cerevisiae; GFP response vs DMSO, % at 10 µM; S. cerevisiae MEP2-GFP strain, flow cytometry GFP, 3 h; 100% = DMSO control level; 0.51% of 330,000 active; AID 2016;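 active = GFP response versus DMSO above a set limit, roughly screen mean plus 3 SD, cut at about 180% in these data; inconclusive = fewer than 70 cells counted for a yeast strain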;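 also: median GFP fluorescence of the barcode-gated MEP2-GFP cells per well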
CIT2-GFP yeast = yeast TOR pathway CIT2-GFP modulation; AID 2029; 0.065% of 320,000 active; GFP response vs DMSO, % at 10 µM; S. cerevisiae CIT2-GFP strain, flow cytometry, 3 h; 100 means same as DMSO wells;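 active = GFP response relative to DMSO above a set limit, near the screen mean plus 3 SD, cut at about 150% in these data; inconclusive = Fewer than 70 cells measured for a yeast strain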;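 also: ratio of well median GFP fluorescence to mean of DMSO wells on the plate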
RPL19A-GFP yeast = alters RPL19A-GFP fluorescence in TOR pathway yeast screen; 0.3% of 330,000 active; S. cerevisiae RPL19A-GFP strain, flow cytometry, 3 h; hits give low values; percent response vs DMSO, % at 10 µM; AID 2025;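 active = percent response vs DMSO below 50%; inconclusive = fewer than 70 events counted for the yeast strain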;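 also: median channel GFP fluorescence of the barcoded RPL19A-GFP strain; ratio of sample median GFP to plate DMSO average so 100% = DMSO; lower means less RPL19A-GFP as with rapamycin TOR inhibition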
Numbers without * were called inactive; ? = inconclusive; nt = no result given; [ ] = dose if it differs, or a comment. The list is not random: actives were taken first. Their share in the collection is about 0.93%.

SMILES | AGP1-GFP MLPCN | LAP4-GFP MLPCN | MEP2 TOR yeast | CIT2-GFP yeast | RPL19A-GFP yeast
COC(=O)CCC(=O)Nc1nc(-c2ccccc2)cs1 | 99 | 108 | 95 | 93 | 99
CCc1ccc(Nc2oc(C)cc(=O)c2C(C)=O)cc1 | 15 | 72 | 298*[may fluoresce violet] | ? | 90
COC(=O)[C@@H](NC(=O)N1CCN(C(=O)C2COc3ccccc3O2)CC1)C(C)C (stereo partly specified) | ? | 84 | 172 | ? | 19*[may fluoresce violet]
Cc1c(CCO)c(=O)[nH]n1S(=O)(=O)c1ccc([N+](=O)[O-])cc1 | 115 | 102 | 103 | 156*[may fluoresce green] | 92
COc1ccccc1/C=C/C=N/NC(=O)c1cccs1 | 93 | 156* | 92 | 78 | 96
O=S(=O)(Nc1ccncc1Cl)c1ccccc1 | 87 | 84 | 87 | 85 | 84
c1ccc(C(c2nnnn2Cc2cccs2)N2CCN(C3CCCC3)CC2)cc1 (stereo unspecified) | ? | 93 | 231*[may fluoresce violet] | ? | 33*[may fluoresce violet]
CCOC(=O)C1=C(C)N=C2SC(C(=O)OC)=CC(=O)N2C1c1ccc(F)cc1 (stereo unspecified) | 77 | 190* | 85 | 62 | 92
COc1ccc(NC(=O)c2csc(Cc3ccccc3)n2)cc1 | 18 | 103 | 530*[may fluoresce violet] | ? | 45*[may fluoresce violet]
COc1ccc(C2C(C(=O)NCc3ccccc3)=C(C)Nc3ncnn32)cc1OC (stereo unspecified) | ? | 60 | 200*[may fluoresce violet] | ? | 65
CCCc1cc(=O)oc2cc(C)cc(OCC(=O)Nc3ccc(CN4CCOCC4)cc3)c12 | ? | 61 | 271*[may fluoresce violet] | ? | 28*[may fluoresce violet]
CCn1c(N2CCC(C)CC2)nc2c1c(=O)n(C)c(=O)n2C | 105 | 107 | 114 | 108 | 100
CCC1=Nc2cc(C(=O)NCc3cccnc3)ccc2Sc2ccc(C)cc21 | 20 | 100 | 226*[may fluoresce violet] | ? | 48*[may fluoresce violet]
Cc1ccc(S(=O)(=O)NCC(=O)Nc2ccc(C(F)(F)F)cc2)cc1 | nt | 99 | 173 | ? | 41*[may fluoresce violet]
CC(=O)N(Cc1ccc(Cl)cc1)c1cnccn1 | ? | 86 | 293*[may fluoresce violet] | ? | 57
CCCc1nnc(NC(=O)CCN2C(=O)c3ccccc3C2=O)s1 | 100 | 92 | 99 | 101 | 97
N=c1c(C(=O)NCc2ccc(F)cc2)cc2c(=O)n3ccccc3nc2n1CCCN1CCOCC1 | 81 | 98 | 235*[may fluoresce violet] | ? | 18*
O=C(/C=C/c1ccccc1)Nc1ncn[nH]1 | 94 | 163* | 97 | 89 | 92
Cc1ccc(C(=O)N/C(=C/c2ccco2)C(=O)N2CCOCC2)cc1 | 130 | 174* | 164 | 120 | 94
N#Cc1c(N)nc(SCc2ccccc2)c(C#N)c1-c1ccco1 | ? | ? | ? | ? | 17*[may fluoresce violet]
CN=C1SC(CC(=O)Nc2cccc(Cl)c2Cl)C(=O)N1C (stereo unspecified) | 104 | 104 | 105 | 99 | 99
C#CCOCCOCCOCCNc1nc(N2CCN(C(=O)CCCCCCCCCCNC(=O)[C@@H](CCSC)n3cc(CCO)nn3)CC2)nc(N2CCN(C(=O)CCCCCCCCCCNC(=O)[C@H](CCC(=O)O)n3cc(CCCCCN)nn3)CC2)n1 | 102 | 99 | 109 | 97 | 93
COc1cc(C2c3c(oc4ccccc4c3=O)C(=O)N2CCN2CCOCC2)cc(OC)c1OC (stereo unspecified) | 101 | 103 | 105 | 100 | 99
CCCc1nnc(NC(=O)Nc2ccc(OC)cc2)s1 | 99 | 105 | 99 | 99 | 96
COC(=O)c1ccc(OC(=O)CS(=O)c2ccccc2[N+](=O)[O-])cc1 (stereo unspecified) | 21 | 220*[may fluoresce violet] | 191*[may fluoresce violet] | ? | 69
SMILES | AGP1-GFP MLPCN | LAP4-GFP MLPCN | MEP2 TOR yeast | CIT2-GFP yeast | RPL19A-GFP yeast
CCCCn1c(C)cc2cc(O)ccc21 | 97 | 95 | 101 | 93 | 94
COc1ccc(C2/C(=C(/O)c3ccccc3)C(=O)C(=O)N2CCO)cc1 (stereo unspecified) | 25 | 91 | 212*[may fluoresce violet] | ? | 62
Cc1ccc2[nH]c3c(c2c1)CCNC3=O | 98 | 125 | 177* | 110 | 97
O=C(OCCN1C(=O)c2ccccc2C1=O)C1CCN(S(=O)(=O)c2cccs2)CC1 | 102 | 98 | 106 | 97 | 102
CCOc1ccc(CNC(=O)Cn2nc(C)n3nc(-c4ccccc4)cc3c2=O)cc1 | 114 | 115 | 113 | 118 | 115
O=C(CNCc1ccccc1Cl)NCc1ccco1 | 97 | 110 | 102 | 96 | 99
CC(OC(=O)CCc1nc2ccccc2[nH]c1=O)C(=O)c1ccccc1 (stereo unspecified) | 100 | 99 | 99 | 99 | 100
CCOC(=O)C1(C/C(C)=N/NC(N)=O)CC(C)(C)OC1=O (stereo unspecified) | 16 | 91 | 176*[may fluoresce violet] | ? | 43*[may fluoresce violet]
CC(C)CC(=O)Nc1ccc(C(=O)CN2CCN(c3ccc(O)cc3)CC2)cc1 | ? | 58 | 237*[may fluoresce violet] | ? | 26*[may fluoresce violet]
COC(=O)CCC(=O)OC1(C)C(=O)C2=CN(C(CO)CO)C(c3ccc(OC)cc3)=CC2=C(Br)C1=O (stereo unspecified) | 102 | 98 | 103 | 88 | 100
CC(=O)Nc1ccc(NC(=O)CSc2ncc(C(=O)Nc3ccccc3)c(=O)n2C)cc1 | 106 | 168* | 99 | 110 | 89
COc1cccc(/C=N/Nc2nc(Nc3ccc([N+](=O)[O-])cc3)nc(N3CCCC3)n2)c1O | 106 | 105 | 108 | 102 | 102
CC(Oc1ccc(Cl)cc1)C(=O)Nc1ccc(S(=O)(=O)N2CCOCC2)cc1 (stereo unspecified) | 26 | 93 | 275*[may fluoresce violet] | ? | 58
CCCCN(C(=O)c1ccc(-c2ccc(Cl)cc2)o1)c1c(N)n(CC(C)C)c(=O)[nH]c1=O | 98 | 97 | 104 | 101 | 99
O=C(CCc1ccccc1)NNC(=O)c1ccc(NC(=O)c2ccccc2)cc1 | 103 | 91 | 100 | 97 | 99
Cc1cc(C)c2nc(N3C(=O)C(O)=C(C(=O)c4ccco4)C3c3ccco3)sc2c1 (stereo unspecified) | ? | 89 | 315*[may fluoresce violet] | ? | 52
O=C(Nc1nnc(-c2cccs2)o1)c1cc(-c2ccccc2)nc2ccccc12 | 85 | 152* | 94 | 85 | 94
CCOc1ccc(S(=O)(=O)NCC2CCCO2)c2cccnc12 (stereo unspecified) | 98 | 96 | 95 | 96 | 99
S=C(Nc1ccc(Br)cc1)N1CCN(C2CCCCC2)CC1 | 99 | 102 | 96 | 102 | nt
N=c1c(C(=O)NC2CCCC2)cc2c(=O)n3ccccc3nc2n1C1CCCC1 | ? | 107 | 308*[may fluoresce violet] | ? | 16*[may fluoresce violet]
Cc1c(N2C(=O)/C(=C/c3ccccc3)SC2=S)c(=O)n(-c2ccccc2)n1C | 97 | 90 | 76 | 119 | 92
CCN1CCN(C2=C(NS(=O)(=O)c3ccccc3)C(=O)c3ccccc3C2=O)CC1 | ? | 53 | 250*[may fluoresce violet] | ? | 38*[may fluoresce violet]
O=c1cc(-c2c(F)c(F)c(F)c(F)c2F)oc2c(F)c(F)c(F)c(F)c12 | 104 | 177* | 103 | 114 | 94
COC(=O)c1ccc(-c2nc(O)c3cnccn23)cc1 | ? | 76 | 325*[may fluoresce violet] | ? | 22*[may fluoresce violet]
